Source: PubChem BioAssay (NCATS)
Inconclusive results are not listed. Values without a mark were called inactive. Activity calls are given as the source filed them. Calls come from the whole dose curve; as a rule, active = well fitted inhibition curve with a large enough effect; inconclusive = small, poorly fitted or top-dose-only effect; inactive = flat fitted curve, though single readings scatter.

molecular target: Phospholipid hydroperoxide glutathione peroxidase GPX4 (Homo sapiens) (UniProt P36969); test: Primary qHTS Assay for Inhibitors of Recombinant Selenoprotein Glutathione Peroxidase 4 (GPX4) (AID 1845192); settings: recombinant GPX4, GR-coupled NADPH fluorescence, 15 min; series mostly up to 50 µM; activity change, negative = inhibition: at the top concentration; note: nearly all actives have a fitted effect of over 65% in size
Summary of the method: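 Steps: GPX4 plus compound, 30 min RT; add GR/GSH/NADPH master mix; start with cumene hydroperoxide; read 340/450 nm fluorescence at 0 and 15 min. Finals were 200 nM GPX4, 1 mM GSH, 0.5 mM CHP, 0.5 mM NADPH, 100 nM GR.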
% is set by controls: 0 for no effect and ±100 for the full control effect.

Chain of Phospholipid hydroperoxide glutathione peroxidase GPX4 (Homo sapiens) (P36969 whole entry, looked up): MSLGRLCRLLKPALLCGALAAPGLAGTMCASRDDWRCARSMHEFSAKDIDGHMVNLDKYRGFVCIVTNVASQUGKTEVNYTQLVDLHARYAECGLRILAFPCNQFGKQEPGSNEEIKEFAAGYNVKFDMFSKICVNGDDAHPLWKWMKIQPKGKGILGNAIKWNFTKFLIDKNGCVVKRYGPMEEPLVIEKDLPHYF

First: C=C1CCC2C(OC(=O)C2(O)COC(C)=O)C2C(=C)C(O)CC12 (stereo not drawn)
Second: CC(=O)OC[C@]1(O)[C@H]2[C@H](OC(=O)CC(C)C)OC=C(CO[C@@H]3O[C@H](CO)[C@@H](O)[C@H](O)[C@H]3O)[C@H]2C[C@@H]1O
The “activity change, negative = inhibition” value of the first is lower: 1.67% [at 27.8 µM] for the first, 4.99% [at 27.8 µM] for the second.

Going from `C=C1CC[C@@H]2[C@](C)(CO[C@@H]3O[C@H](CO)[C@@H](O)[C@H](O)[C@H]3O)CCC[C@@]2(C)[C@@H]1CCC1=CCOC1=O` to `OCC1=CC[C@@H]2C=CO[C@@H](O[C@@H]3O[C@H](CO)[C@@H](O)[C@H](O)[C@H]3O)[C@H]12`, the “activity change, negative = inhibition” value rises from -4.62% [at 27.8 µM] to 2.86% [at 27.8 µM].

Compared with `O=C(OCC12OC1C=CC(OC(=O)c1ccccc1)C2O)c1ccccc1` (stereo not drawn), `COC(=O)C1=C[C@@H](O)[C@@H](O)[C@H](O[C@@H]2O[C@H](COC(=O)/C=C/c3ccccc3)[C@@H](O)[C@H](O)[C@H]2O)C1` is higher in “activity change, negative = inhibition” value: -6.73% [at 27.8 µM] for the first, -3.11% [at 27.8 µM] for the second.

Compared with `CC1(C(=O)O)CCCC2(C)C1CCC13CC(CCC21)C1(CO)OC31` (stereo not drawn), `CC(C(=O)O)C1CCC2(C)C3C(=O)C=C4C(CCC(=O)C4(C)C)C3(C)CCC12C` (stereo not drawn) is lower in “activity change, negative = inhibition” value: 2.12% [at 27.8 µM] for the first, -4.05% [at 27.8 µM] for the second.

First: CC1CCC23COC(=O)C2=CC(O)CC3C1(C)CCC1=CC(=O)OC1O (stereo not drawn)
Second: CC1(C)O[C@]23C[C@H]1C[C@H](OC(=O)c1ccoc1)[C@]2(C)[C@@H](OC(=O)c1ccoc1)CCC3(C)O (stereo partly drawn)
The “activity change, negative = inhibition” value of the first is higher: 0.123% [at 27.8 µM] for the first, -5.97% [at 27.8 µM] for the second.

Compared with `CCC(C)/C=C(C)/C=C/C1=CC2=C(Cl)C(=O)C(C)(OC(C)=O)C(=O)C2=CN1CCCC(=O)O` (stereo not drawn), `Cc1cc(O)c(C(C)C)cc1O[C@@H]1O[C@H](CO)[C@@H](O)[C@H](O)[C@H]1O` is higher in “activity change, negative = inhibition” value: -7.68% [at 27.8 µM] for the first, 0.666% [at 27.8 µM] for the second.

For `O=C(/C=C/c1ccc(O)cc1)O[C@H]1[C@@H]2C=CO[C@@H](O[C@@H]3O[C@H](CO)[C@@H](O)[C@H](O)[C@H]3O)[C@@H]2[C@@]2(CO)O[C@@H]12`, the “activity change, negative = inhibition” value was 2.6% [at 27.8 µM].

In the case of `COc1ccc2c(c1O)OC[C@H]1c3ccc(O)cc3O[C@@H]21`, the “outcome” value is reported as “inactive”.
`O=C(CCO[C@@H]1O[C@H](CO)[C@@H](O)[C@H](O)[C@H]1O)c1ccc(O)cc1` was tested, and the “outcome” value was “inactive [at 27.8 µM]”.
In the case of `COC(=O)C1=CO[C@@H](O[C@@H]2O[C@H](CO)[C@@H](O)[C@H](O)[C@H]2O)[C@@H]2[C@@](C)(O)[C@@H](O)C[C@]12O`, the “outcome” value is reported as “inactive [at 27.8 µM]”.
For `COc1ccc(/C=C/C(=O)O[C@@H]2[C@@H](OC(C)=O)[C@@H](OC(C)=O)[C@H](O[C@H]3[C@@H]4C=CO[C@@H](O[C@@H]5O[C@H](CO)[C@@H](O)[C@H](O)[C@H]5O)[C@@H]4[C@@]4(CO)O[C@@H]34)O[C@H]2C)cc1O`, the “outcome” value was “inactive [at 15.3 µM]”.
In the case of `OC[C@H]1O[C@@H](Oc2ccc3c(c2)OC[C@H]2c4cc5c(cc4O[C@@H]32)OCO5)[C@H](O)[C@@H](O)[C@@H]1O`, the “outcome” value is reported as “inactive [at 27.8 µM]”.
`NC(=O)c1ccc(OCC2NC(=O)C3CCCN3C2=O)cc1` (stereo not drawn) was tested, and the “outcome” value was “inactive”.
For `CC1(O)CCC2C(C(=O)O)=COC(OC3OC(CO)C(O)C(O)C3OC(=O)/C=C/c3ccc(O)cc3)C21` (stereo not drawn), the “outcome” value was “inactive [at 27.8 µM]”.

With `NC1CCC(N[C@@H]2C[C@H]2c2ccccc2)CC1` (stereo partly drawn) the Potency was “inactive”.
For `CC(C)Nc1cc(-c2c[nH]c(C(=O)N[C@H](CO)c3cccc(Cl)c3)c2)c(Cl)cn1`, the Potency was “inactive”.
With `CCC(=O)NS(=O)(=O)c1ccc(-c2c(-c3ccccc3)noc2C)cc1` the Potency was “inactive”.
For `OC[C@H]1O[C@@H](OCCc2ccc(O)cc2)[C@H](O)[C@@H](O)[C@@H]1O`, the Potency was “inactive”.

Going from `COC1CC(=O)CCC(C)OC(=O)CC1O` (stereo not drawn) to `CC1CCC2C(C(=O)O)=CC3C(O)C(C)(C)CC123` (stereo not drawn), the “activity change, negative = inhibition” value rises from -7.75% to 0.0749%.

Compared with `COC(=O)c1cc(CN2CCN(C(=N)N)CC2)cc(C(=O)N2CCN(C(=O)c3ccc(C(=N)N)cc3)CC2)c1`, `CCc1c(CC(N)=O)c2cc(OCCCP(=O)(O)O)ccc2n1Cc1ccccc1` is higher in “activity change, negative = inhibition” value: -7.56% for the first, 5.77% for the second.

Compared with `CN1C(=O)N[C@@H](Cc2c[nH]c3c(Cl)cccc23)C1=O`, `CC(NC(=O)CC(=O)O)c1nc2ccccc2c(=O)[nH]1` (stereo not drawn) is lower in “activity change, negative = inhibition” value: 3.83% for the first, 1.56% for the second.

Going from `Cc1ccc(C(=O)Nc2ccc(Oc3cc4cnn(C)c4cc3-c3cn[nH]c3)c(F)c2)c(=O)n1-c1ccc(F)cc1` to `Cc1cc(C)cc(NC(=O)Cc2ccc(OC(C)(C)C(=O)O)cc2)c1`, the “activity change, negative = inhibition” value rises from -7.15% to -0.478%.

First: CC1(C)CCCC2(C)C(CO)C3CCC2C31 (stereo not drawn)
Second: O=c1ccn([C@@H]2O[C@H](CO)[C@@H](O)[C@H]2O)c(=O)[nH]1
The “activity change, negative = inhibition” value of the first is lower: 0.0781% for the first, 0.171% for the second.

With `c1ccc(Cc2ncc3c(n2)CCNCC3)cc1` the “activity change, negative = inhibition” value was -0.333%.

Compared with `C[C@@H]1O[C@@H](O[C@H]2[C@H](O)[C@@H](C(=O)O)O[C@@H](O[C@H]3CC[C@@]4(C)C(CC[C@]5(C)C4CC=C4C6CC(C)(C)CC[C@]6(C(=O)O)CC[C@]45C)C3(C)C)[C@@H]2O[C@@H]2O[C@H](CO)[C@@H](O)[C@H](O)[C@H]2O)[C@H](O)[C@H](O)[C@H]1O` (stereo partly drawn), `CC1(C)CCC2(C(=O)OC3OC(COC4OC(CO)C(O)C(O)C4O)C(O)C(O)C3O)CCC3(C)C(=CCC4C5(C)CCC(O)C(C)(C(=O)O)C5CCC43C)C2C1O` (stereo not drawn) is lower in “activity change, negative = inhibition” value: -0.676% [at 15.3 µM] for the first, -9.72% [at 15.3 µM] for the second.

With `CC1(C)CC[C@]2(C(=O)O[C@@H]3O[C@H](CO)[C@@H](O)[C@H](O)[C@H]3O)CC[C@]3(C)C(=CCC4[C@@]5(C)C[C@@H](O)[C@H](O)[C@@](C)(CO)C5CC[C@]43C)C2C1` (stereo partly drawn) the “activity change, negative = inhibition” value was -4.9% [at 15.3 µM].
